# Inconclusive results are not listed. Entries that show only a call come without a potency. Calls of active or inactive are those of the source. Calls follow the shape of the dose curve; as a rule, active = well fitted activation curve with a large enough effect in the signal ratio in the repeat runs (not every such curve was filed as active); inconclusive = weak or mixed curves, or effect the other way; inactive = flat fitted curve, though single readings scatter; the % refers to the signal ratio.
# Test: qHTS assay to identify small molecule agonists of the endoplasmic reticulum stress response signaling pathway (AID 1159516)
# Details: ESRE-bla HeLa, ER stress beta-lactamase reporter, 5 h; series mostly up to 61 µM
# Text: National Center for Advancing Translational Sciences [NCATS]
# NIH Chemical Genomics Center [NCGC]
# U.S. Environmental Protection Agency [EPA]
# National Institutes of Environmental Health Sciences [NIEHS]
# National Toxicology Program [NTP]
# U.S. Food and Drug Administration [FDA]
# Endoplasmic Reticulum (ER) plays an important role in cellular signaling, protein folding/maturation, stress response, lipid biosynthesis, calcium storage and release etc. Under stress conditions, proteins in ER misfold or unfold, and leading to the expression of ER stress responsive genes. ER stress has been associated with a variety of pathophysiological conditions such as cancer, inflammation, neurodegenerative diseases, diabetes, ischemic heart disease etc. To identify the compounds that induce ER stress response, an ER stress reporter cell line, CellSensor ESRE-bla HeLa (Life Technologies, Carlsbad, CA) containing a beta-lactamase reporter gene under control of the Endoplasmic reticulum Stress Response Element (ESRE) was used to screen Tox21 10K compound library.
# Tox21 Assay Protocol Summary:
# ESRE-bla HeLa cells were dispensed at 1,500 cells/6 uL of assay medium per well into black wall/clear-bottom 1536-well plates using a Multidrop Combi (ThermoFisher Scientific, Waltham, MA) dispenser. After the assay plates were incubated at 37 C and 5% CO2 for an overnight, 23 nL of compounds dissolved in DMSO, positive controls or DMSO only was transferred to the assay plate by a Pintool station (Kalypsys, San Diego, CA). The assay plates were incubated at 37 C and 5% CO2 for 5 hr. One uL of LiveBLAzer B/G FRET substrate (Life Technologies) was added using a Flying Reagent Dispenser (Aurora Discovery, San Diego, CA) and the plates were incubated at room temperature for 2 hr. Fluorescence intensity (405 nm excitation, 460 nm and 530 nm emissions) was measured using an Envision plate reader (PerkinElmer, Shelton, CT).
# Potency is read from the fitted curve at half-maximal effect.
row,Compound,Potency
1,CN(C)CCc1c[nH]c2ccc(O)cc12,inactive
2,COc1ccc(N)cc1N,inactive
3,Cc1cc(SCc2sc(-c3ccc(C(F)(F)F)c(F)c3)nc2C)ccc1OCC(=O)O,inactive
4,Cc1cc(C(F)(C(F)(F)F)C(F)(F)F)ccc1NC(=O)c1cccc(I)c1C(=O)NC(C)(C)CS(C)(=O)=O,inactive
5,COc1cccc(C(=O)CCN[C@@H](C)[C@H](O)c2ccccc2)c1,inactive
6,BrCBr,inactive
7,ClC(Cl)=C(Cl)Cl,inactive
8,CCCCCCCCCBr,inactive
9,O=C(O)COc1nc(Cl)c(Cl)cc1Cl,inactive
10,CC(C)(C)c1ccc(CSc2cnn(C(C)(C)C)c(=O)c2Cl)cc1,inactive
11,O=C1NCN(c2ccccc2)C12CCN(CC1COc3ccccc3O1)CC2 (stereo not given),inactive
12,[Cl][Sb]([Cl])[Cl],inactive
13,C[C@]12Cc3nonc3C[C@@H]1CC[C@@H]1[C@@H]2CC[C@@]2(C)[C@H]1CC[C@]2(C)O,inactive
14,N#CNC#N,inactive
15,CC(=O)[O-].CC(=O)[O-].O.O.[Cd+2],216 nM (active)
16,C[C@]12CC[C@H]3[C@@H](CCC4=CC(=O)CC[C@@]43C)[C@@H]1CC[C@@H]2O,inactive
17,C1CCC2CCCCC2C1 (stereo not given),inactive
18,CC1(C)CC/C(=C/c2ccc(Cl)cc2)C1(O)Cn1cncn1 (stereo not given),inactive
19,CC(c1ccc(O)cc1)c1ccc(O)cc1,inactive
20,CN(C)CCc1c[nH]c2cccc(O)c12,inactive

row,Compound,Potency
1,Clc1ccc(C(Cl)(Cl)Cl)c(Cl)c1,inactive
2,O=C(O)C1C2CCC(O2)C1C(=O)O (stereo not given),inactive
3,CCCN(CC)CC1COC2(CCC(C(C)(C)C)CC2)O1 (stereo not given),inactive
4,ClC1=C(Cl)[C@]2(Cl)[C@H]3[C@H]([C@H]4C=C[C@H]3C4)[C@@]1(Cl)C2(Cl)Cl,inactive
5,Cc1cc(C)cc(OP(=O)(Oc2cc(C)cc(C)c2)Oc2cc(C)cc(C)c2)c1,inactive
6,Nc1ccccc1C(=O)Oc1ccc2ccccc2c1,inactive
7,CCCCCCCCCCCCBr,inactive
8,O=C(CBr)c1ccc(O)cc1,inactive
9,c1ccc2c(c1)OCC(C1=NCCN1)O2 (stereo not given),inactive
10,CC(C)CC(C)N (stereo not given),inactive
11,CS(=O)(=O)c1ccc(C(=O)C2C(=O)CCCC2=O)c([N+](=O)[O-])c1,inactive
12,CC(C)(C)OO,inactive
13,O=[N+]([O-])c1ccc(Oc2ccc(C(F)(F)F)cc2[N+](=O)[O-])cc1,inactive
14,c1ccc(OCC2CO2)cc1 (stereo not given),inactive
15,N#CCCSCCC#N,inactive
16,S=C(SSC(=S)N1CCCCC1)N1CCCCC1,inactive
17,CCCN(CCC)CCc1c[nH]c2ccccc12,inactive
18,CC(=O)Nc1ccc2c(c1)Cc1ccccc1-2,inactive
19,CC(C)(C)C(O)/C(=C\c1ccc(Cl)cc1Cl)n1cncn1 (stereo not given),inactive
20,O=c1[nH]c2ccccc2n1CCCN1CCC(n2c(=O)[nH]c3cc(Cl)ccc32)CC1,inactive
